High-throughput results (PubChem)
In the library only some 20% were active in any assay of this set; here they are far more common.
Shiga toxin inh = Shiga toxin inhibition; Vero cells, Shiga toxin protein synthesis inhibition reporter; inhibition, % at 38.7 µM; 9.2% of 290,000 active; AID 2315; in the data active = inhibition mostly above about 28%, no sharp cut-off; inactive = mostly below about 43%; note: 0% is about no effect
CHX counter = counter-screen hit for Shiga toxin inhibitors, cycloheximide; max response, %; 12% of 300,000 active; cell reporter, cycloheximide protein synthesis inhibition counterscreen; AID 2314; in the data active = max response mostly above about 13%, no sharp cut-off; inactive = mostly below about 14%; note: read at 38.3 µM for the half of the compounds with a filed dose; 0% is about no effect
Pf growth 48h = P. falciparum growth inhibition at 48 hours (one generation); P. falciparum luciferase growth in erythrocytes, 48 h; Potency, µM (top dose mostly 28.7 µM), for the others: at the top dose activity change, negative = inhibition, usual class: inhibitors; 5.9% of 310,000 active; AID 504832; note: potency is the fitted concentration of half-maximal effect; % is set by controls: 0 for no effect and ±100 for the full control effect
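Luciferase-expressing parasites in RBCs, 2% Hct / 0.1% parasitemia final; RPMI 1640 + 0.5% Albumax; 37 C, 5% CO2, one generation; luminescence read-out, lower signal = inhibition.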
HCMV antiviral = human cytomegalovirus inhibition; HFF cells, HCMV-luciferase reporter, 72 h; stronger effect = lower value; 4.5% of 410,000 active; AID 1259415; activity change, negative = inhibition, % at 57.5 µM; in the data active = activity change below about -60%; inconclusive = no clear call, values can overlap the other calls; inactive = above about -39%; note: % is set by controls: 0 for no effect and ±100 for the full control effect
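Inhibition of viral replication was scored as loss of reporter luminescence in HFFs infected with HCMV-luciferase (MOI 1 PFU/cell) for 72 h; compounds tested at 2 doses, normalized to buffer and Salinomycin controls.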
Pf growth 96h = P. falciparum growth inhibition at 96 hours; P. falciparum luciferase reporter growth, 96 h; Potency, µM (doses to about 28.7 µM), for inactives: top-dose activity change, negative = inhibition, actives largely listed as inhibitors; 6.9% of 320,000 active; note: potency is the fitted concentration of half-maximal effect; % is set by controls: 0 for no effect and ±100 for the full control effect
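Two-generation exposure (96 h) targets delayed-death phenotype. Reporter parasites carrying integrated firefly luciferase, in red cells at 2% hematocrit and 0.05% parasitemia final, kept at 37 C, 5% CO2; luminescence loss indicates inhibition.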
Numbers without * were called inactive; i = inactive; ? = inconclusive; . = no result shown; ! = not confirmed by another sample; [ ] = remark or other dose. Unless noted, calls come from the whole dose curve; as a rule, active = well fitted inhibition curve with a large enough effect; inconclusive = small, poorly fitted or top-dose-only effect, or another doubt; inactive = no such curve, though single readings can be large or run the other way.

SMILES | Shiga toxin inh | CHX counter | Pf growth 48h | HCMV antiviral | Pf growth 96h
Cc1ccc(NC(=S)NC(=O)C2CCCC2)cc1C | 91* | 50* | 20% | 43 | ?
CCCN1CCN(CCCNC(=O)c2ccc3c(Cl)c4c(nc3c2)CCCC4)CC1 | -14 | -2 | ? | 0 | 45%
Cc1ccc(/C=N/c2sc3c(c2C#N)CCC3)o1 | 2 | 1 | ? | -17 | ?
N/C(=N\OC(=O)c1cccc(Cl)c1)c1ccncc1 | 59* | 39* | -5% | -9 | 2%
CCOc1ccc(CCNC(=O)c2cc3cc4ccc(OC)cc4nc3s2)cc1OCC | . | . | . | -13 | .
O=C1c2cccnc2C(=O)N1Cc1ccc(Cl)cc1 | 26 | 1 | 1% | 3 | 1.7µM*
COc1ccc(C2=NS(=O)(=O)N(C)C(C(=O)N3CCC(C(N)=O)CC3)=C2)cc1 | 5 | -1 | 4% | 29 | 4%
CCn1c(-c2ccccc2)c[nH]c1=S | -20 | -3 | 0% | 5 | ?
C[N+]1(CCOC(=O)C2(c3ccccc3)CCCC2)CCCCC1 | 53 | 26 | ? | -10 | 10%
CCCSc1nnc(Sc2nnnn2-c2ccccc2)s1 | 23 | 24 | 13µM* | -78* | .
Cc1cc(C)n2cc(CSc3nnnn3-c3ccccc3)nc2n1 | 25 | 9 | -22% | -71* | 8.3µM*
Cc1ccc(C)c(N2CCN(S(=O)(=O)c3cnc(N)nc3)CC2)c1 | . | . | . | 12 | .
Cc1ccc(S(=O)(=O)/N=C2\C=C(NS(=O)(=O)c3ccccc3)C(=O)c3ccccc32)c(C)c1 | . | . | . | -91* | .
Cc1cc2c(s1)c1cnn(Cc3ccc(C(F)(F)F)cc3F)c(=O)c1n2C | -8 | -6 | . | . | .
COCCN(Cc1cc2cc(C)ccc2n2nnnc12)C(=S)Nc1cccc(C)c1 | 28 | 24 | 5.2µM* | 54 | -22%
COc1cc2sc(-c3ccc(S(C)(=O)=O)cc3)c(-c3ccc4c(c3)OCO4)c2cc1OC | . | . | . | -28 | .
CC1(C)CC(NC(=O)c2ccccc2F)CC(C)(C)N1 | -2 | -3 | -23% | 23 | ?
COc1ccccc1CNC(=O)Cn1c(=O)oc2cc(S(=O)(=O)N3CCCC3)ccc21 | 3 | 4 | ? | -61*! | -15%
Cc1ccccc1NS(=O)(=O)c1ccc(C(=O)NCC2(N3CCOCC3)CCCCC2)cc1 | . | . | . | -6 | .
Cc1cccc(C)c1NC(=S)N(Cc1cccs1)C1CCCC1 | -4 | 3 | 13% | 47 | ?
Cc1ccc(C2(CC(=O)N3CCCC3)CCOC(C(C)C)C2)cc1 (configuration not stated) | -2 | -1 | . | 26 | ?
COCCn1c(=NC(=O)c2ccc(S(=O)(=O)N3CCCc4ccccc43)cc2)sc2cc(S(C)(=O)=O)ccc21 | -8 | -3 | 3.3µM* | 52 | 1µM*
CSc1nc(-c2ccco2)nn1C(=O)c1cccs1 | 22 | 9 | 9% | -32 | ?
CCOC(=O)Cn1c(=O)oc2cc(S(=O)(=O)N3CCCC(C)C3)ccc21 (configuration not stated) | 11 | 2 | -29% | 17 | 40%
O=C1CN(C(=O)c2ccc(F)cc2)c2ccccc2N1 | -4 | -10 | 15% | 0 | ?
SMILES | Shiga toxin inh | CHX counter | Pf growth 48h | HCMV antiviral | Pf growth 96h
CCN1CCS/C1=C/C=C/C1=[N+](CC)CCS1 | 8 | -2 | 0.74µM* | . | 0.66µM*
CC(C)NC(=O)C1CC(=O)N(CCc2ccc(F)cc2)C1 (configuration not stated) | . | . | . | -4 | .
CCN(CC)c1ccc(/C=N/OC(C)C(=O)Nc2ccc(C)cc2)cc1 (configuration not stated) | -14 | -2 | -3% | ? | 12%
O=C(O/N=C(\c1ccccc1)c1ccccn1)c1ccc(Cl)c(Cl)c1 | -12 | 2 | 17% | 40 | ?
CCc1ccccc1Nc1cc(C(=O)NC2CCC(C)CC2)c2ccccc2n1 (configuration not stated) | . | . | . | -82* | .
Nc1cc(Cl)ccc1Oc1ccc2ccccc2c1 | 41* | 34* | . | 37 | -10%
Cc1nn(CCC#N)c(NC(=O)c2ccc(Cl)cc2Cl)c1P(=O)(Nc1ccc([N+](=O)[O-])cc1)N1CCOCC1 (configuration not stated) | -18 | 12 | 8.3µM* | -18 | .
N#C/C(=C(/O)CN1CCCCC1)c1nc(-c2ccc(Cl)cc2)cs1 | 50* | 18* | 105% | -2 | 47%
c1ccc(Cn2c(CN3CCCC3)nc3ccccc32)cc1 | -15 | -5 | ? | 9 | 9.3µM*
Cc1ccc(OCc2cc(C(=O)NC(C)Cc3cccnc3)no2)cc1C (configuration not stated) | 98* | 35* | -1% | -19 | 19%
CN(C[C@H](Cc1ccccc1)N(C[C@H](c1ccccc1)N(CCc1ccccc1)N=O)N=O)N=O | 1 | -1 | ? | 4 | 13µM*
CC(C)CSc1ncnc2c1oc1nc3c(cc12)COC(C)(C)C3 | -8 | -2 | 19% | 28 | .
NNC(=O)c1ccc(COc2ccc3ccccc3c2)cc1 | 45* | 35* | ? | 61 | ?
COc1ccccc1CC(=O)Nc1cccc(S(=O)(=O)N2CCOCC2)c1 | 23 | 10 | -43% | 1 | ?
Cc1ccc(NC(=O)NC(=O)CSc2nnc(-c3ccc(Cl)cc3Cl)n2N)c(C)c1 | 179* | 64* | 26% | 35 | i
C/C(CS(=O)(=O)c1ccc(Cl)c(Cl)c1)=N/NC(N)=S | 4 | 4 | 42% | -70* | -28%
CCCS(=O)(=O)N1CCC(C(=O)NCCCOCC)CC1 | 6 | -4 | 40% | -5 | 15µM*
Cc1cnc2c(c1SCC(=O)NCc1ccccc1Cl)c(=O)n(C)c(=O)n2C | . | . | . | 2 | .
NC(=S)c1cc2cc(Cl)ccc2oc1=O | 19 | 4 | -3% | 43 | 19%
O=C(Nc1nc(-c2ccccc2)cs1)C1CCCCN1S(=O)(=O)c1ccccc1 (configuration not stated) | -13 | 8 | ? | ? | 53%
C=CC[N+]1([C@H]2C[C@H]3[C@@H]4CC[C@H]5C[C@H](O)[C@@H](N6CCOCC6)C[C@]5(C)[C@H]4CC[C@]3(C)[C@H]2OC(C)=O)CCCC1 | . | . | 6.7µM* | . | 4.3µM*
COc1ccc(-c2[nH]nc3c2C(c2ccc(OC(=O)N4CCOCC4)cc2)C(C#N)=C(N)O3)cc1 (configuration not stated) | -5 | -2 | 1% | -20 | 13µM*
O=C1/C(=C/c2ccco2)CCC1C1CCCC1 (configuration not stated) | 127* | 53* | 36% | -12 | ?
O=C(NC(=S)Nc1cccc(O)c1)C1CCCCC1 | . | . | . | -25 | .
COc1cc2[nH]c(=S)nc(NCc3cccnc3)c2cc1OC | -5 | -2 | -15% | -16 | 97%
Cc1ccc(-c2[nH]nc3c2C(c2ccccc2OC(=O)N2CCOCC2)C(C#N)=C(N)O3)cc1 (configuration not stated) | 42 | 17 | ? | 0 | 10µM*
N#Cc1c(/N=C/c2cccs2)sc2c1CCCCC2 | 86* | 35* | 354% | -28 | .
